B2AR ag = activates human beta-2 adrenergic receptor causing internalization; actives 0.43% (n = 340,000); response, % (no concentration beside the values); Am2.2-beta2AR cells, FAP receptor internalization, flow cytometry; P07550;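 active = response above a set limit, near 3 SD of response in nonfluorescent compounds, cut at about 42% in these data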
NTR1 ag = NTR1 (human) agonism; actives 0.17% (n = 330,000); NTR1-U2OS beta-arrestin-GFP spot imaging, agonist mode; activation, % at 20 µM; P30989;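 active = activation at or above 40% of the spot to cytoplasm intensity ratio, with at least 20 cells analyzed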
Granule exo inh = blocks lytic granule exocytosis; TALL-104 LAMP-1 surface exposure, flow cytometry; cells stimulated with thapsigargin and PMA; inhibition, % at 10 µM; actives 0.66% (n = 360,000); AID 651702;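 active = inhibition above about 55%, limit read from the data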
ABHD5 PLIN5 PPI = ABHD5-PLIN5 protein interaction inhibition. inhibition, % at 4 µM. Split G. princeps luciferase complementation, luminescence, 4 h. actives 0.78% (n = 360,000). Q00G26+Q8WTS1. AID 602281;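 active = inhibition above the mean inhibition across every tested compound plus 3 SD, cut at about 22% in these data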
m5-HT2A agonist = agonists of mouse serotonin 5-HT2A receptor (HTR2A); actives 0.66% (n = 360,000); activation, % at 7.6 µM; CHO-K1 mHTR2A beta-arrestin complementation, luminescence; percent of 30 µM serotonin response;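 active = activation above a run cutoff, the mean activation of all tested compounds plus 3 SD, cut at about 14% in these data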
Target sequence (P35363 whole entry, looked up): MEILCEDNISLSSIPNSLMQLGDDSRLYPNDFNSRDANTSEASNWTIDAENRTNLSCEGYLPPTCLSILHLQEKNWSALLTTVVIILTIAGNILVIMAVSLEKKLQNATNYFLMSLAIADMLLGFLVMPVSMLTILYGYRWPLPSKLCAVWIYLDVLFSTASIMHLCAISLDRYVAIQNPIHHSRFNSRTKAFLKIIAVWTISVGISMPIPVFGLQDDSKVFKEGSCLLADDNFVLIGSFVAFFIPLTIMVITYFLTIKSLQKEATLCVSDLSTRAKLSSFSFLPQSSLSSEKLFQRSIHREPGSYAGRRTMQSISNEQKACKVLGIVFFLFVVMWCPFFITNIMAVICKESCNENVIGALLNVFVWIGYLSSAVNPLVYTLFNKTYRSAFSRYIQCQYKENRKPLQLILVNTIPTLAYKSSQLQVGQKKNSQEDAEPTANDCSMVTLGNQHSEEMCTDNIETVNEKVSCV
ABHD5 PLIN5 conf = confirmation of human ABHD5-PLIN5 interaction inhibitors | actives 67% (n = 2,200) | biochemical ABHD5-PLIN5 interaction, luminescence | shares compounds with ABHD5 PLIN5 PPI | inhibition, % at 4 µM; in the data active = inhibition above about 23%
HNF4 counter = HNF4 split-luciferase signal hit, counter-screen; shares compounds with ABHD5 PLIN5 PPI; HNF4 dimerization, luminescence, biochemical; inhibition, % at 4 µM; actives 77% (n = 2,200); AID 651674;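 active = mean inhibition across replicate wells exceeding the computed hit threshold, cut at about 13% in these data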;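 also: light from luciferase halves that rejoin when HNF4 fusion proteins dimerize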
Numbers stand for hits; 0 = inactive; - = no result shown. Hits are enriched below; roughly 2.3% of the tested compounds scored in any of these assays.

SMILES	B2AR ag	NTR1 ag	Granule exo inh	ABHD5 PLIN5 PPI	m5-HT2A agonist	ABHD5 PLIN5 conf	HNF4 counter
N#Cc1nc(Cc2ccccc2)oc1NCc1cccnc1	0	0	0	0	0	-	-
CCOC(=O)N1CCN(C(=O)CN2C(=O)NC(c3ccccc3)(c3ccccc3)C2=O)CC1	0	0	0	0	0	-	-
COC(=O)c1c(NC(=S)NN2CCN(C)CC2)sc2c1CCC(C)C2 (configuration not stated)	0	0	64	25	0	0	0
CCOc1cc(CNCCCN2CCOCC2)cc(Br)c1OCC(=O)Nc1cccc(C(F)(F)F)c1	0	0	0	25	0	0	15
CN(NC1OC(=O)c2ccccc21)c1ccc(Cl)cc1[N+](=O)[O-] (configuration not stated)	0	0	0	0	0	-	-
Cc1ccc(NC(=O)CCCSc2nc3ccccc3[nH]2)cc1	0	0	0	0	0	-	-
COC(=O)c1cc(=O)n(-c2ccccc2)c(=Nc2ccccc2)s1	0	0	0	38	0	57	39
CN(C)CCNS(=O)(=O)c1ccc(N2CCN(c3ccc(F)cc3)CC2)c([N+](=O)[O-])c1	0	0	0	0	0	-	-
CC(C)C[C@@H]1CN=C(N)N1C[C@@H]1CCCN1C[C@H](C)N1C[C@@H](Cc2ccccc2)N(CCc2ccc(Cl)c(Cl)c2)C1=N	0	0	0	27	0	0	0
CC(=O)Nc1ccc(C2=NNC(=Nc3ccc(S(=O)(=O)N4CCOCC4)cc3)SC2)cc1	0	0	0	75	0	59	79
C=CC(=O)N1C/C(=C/c2ccccc2)C(=O)/C(=C\c2ccccc2)C1	0	-	71	101	0	103	107
COc1ccccc1N=CC=C1OC(C)(C)C(C)(C)O1	0	0	0	37	0	0	0
Cc1ccc(S(=O)(=O)NCc2ccc(N3CCN(C(=O)OC(C)(C)C)CC3)cc2)cc1	0	0	0	0	0	-	-
O=C1C=CC(=O)N1c1cccc(-c2ccccc2)c1	97	0	0	28	0	51	94
CC(C)OC(=O)CSc1nnc(-c2cnccn2)n1Cc1ccco1	0	0	0	0	0	-	-
Cc1cccc(C)c1NC(=O)C[N+](C)(C)CC(O)COc1cccc2ccccc12 (configuration not stated)	0	0	0	47	0	34	17
Cc1nn(Cc2ccccc2)c(N)c1C#N	0	0	0	0	0	-	-
CCOC(=O)c1cc2c(=O)n3ccccc3nc2n(Cc2ccco2)c1=NC(=O)c1ccc(OC)cc1	0	0	0	0	0	-	-
Cc1ccc(/C(C#N)=C\c2ccc(N3CCOCC3)o2)cc1	0	0	78	88	0	62	106
CN(C)c1ccc(C=c2c3ccccc3n3c2c2c([n+]3C)CCCC2)cc1	0	-	70	29	0	28	36
CCOC(=O)C1(CCOc2ccccc2)CCN(Cc2cccc3c2OCO3)CC1	0	0	0	0	0	-	-
COc1ccc2[nH]c(=O)c(C(c3nnnn3C(C)(C)C)N(Cc3ccco3)CC3CCCO3)cc2c1 (configuration not stated)	0	0	0	24.4	0	28.3	71.9
CCN1C[C@@H]2[C@@H]3C(=O)N(Cc4ccccc4)C(=O)[C@@H]3[C@](C)(C1=O)N2C(=O)c1ccc(Cl)cc1	0	-	0	0	0	-	-
O=C1CC(c2ccccc2)CC(=O)C1CS(=O)(=O)c1ccccc1 (configuration not stated)	0	0	0	34	0	48	105
CC(C)(C(=O)N[C@H](CO)c1ccccc1)C(=O)N[C@H](CO)c1ccccc1	0	0	0	0	0	-	-
CC1CN(c2cc(=O)n(-c3ccccc3)c(=O)[nH]2)CC(C)O1 (configuration not stated)	0	0	0	35.5	0	0	0
CCOC(=O)C1=C(C)NC2=C(C(=O)C(C(=O)OCC)C(c3ccco3)C2)C1c1ccccn1 (configuration not stated)	0	0	0	42.1	0	0	16.7
O=C(c1ccccc1Cl)N1CCN(c2ccccn2)CC1	0	0	0	0	0	-	-

High-throughput results: PubChem, several laboratories
